Calls of active or inactive are those of the source. The calls were made as follows: active = hit-call score of the fitted dose curve at least 0.9, where 1 is the maximum; inactive = score below 0.9.
Test: CCTE_Shafer_MEA_acute_spike_number: CCTE's Neural Acute Assay for Total Number of Spikes, Shafer Lab (AID 2284008);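 as to AC50: curve fitted for decrease in spike count so AC50 reflects inhibitors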
In short: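 Rat primary cortical neurons on 48-well MEA plates, DIV 13 or 15, at 37 C. 40 min baseline then 40 min with compound (0.03-40 uM); spikes detected at 8x rms noise, expressed as percent change from baseline.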

SMILES	outcome	AC50
CO[C@H]1/C=C/O[C@@]2(C)Oc3c(C)c(O)c4c(O)c(c(/C=N/N5CCN(C)CC5)c(O)c4c3C2=O)NC(=O)/C(C)=C\C=C\[C@H](C)[C@H](O)[C@@H](C)[C@@H](O)[C@@H](C)[C@H](OC(C)=O)[C@@H]1C	inactive	–
O=c1[nH]sc2ccccc12	–	0.0259 µM (active)
CC1=CC(=O)/C(=C(/C)O)C(=O)O1	inactive	–
CC(O)CC(C)(C)O (configuration not stated)	inactive	–
CCN(CC)C(=O)c1cc(S(=O)(=O)Cc2ccccc2)c(N2CCC(c3ccccc3)CC2)cc1N(CC)CCN(C)C	–	3.04 µM (active)
CCCCCCCCCCCCO	inactive	–
O=C(O)c1ccccc1-n1cc(C(=O)O)c(=O)c2cc(Nc3c(F)cc(F)cc3Cl)c(Cl)cc21	inactive	–
CC[C@@H]1C[C@H](N(Cc2cc(C(F)(F)F)cc(C(F)(F)F)c2)C(C)=O)c2cc(C(F)(F)F)ccc2N1C(=O)OC(C)C	inactive	–
O=C1O[C@H]([C@@H](O)CO)C(O)=C1O	inactive	–
Clc1ccccc1C(c1ccccc1)(c1ccccc1)n1ccnc1	–	5.01 µM (active)
COc1cccc([C@H](O)C2CCN(CCc3ccc(F)cc3)CC2)c1OC	–	2.87 µM (active)
Cc1cn([C@H]2C[C@H](N=[N+]=[N-])[C@@H](CO)O2)c(=O)[nH]c1=O	inactive	–
CC(C)(C)c1cc(/C=C2\SC(N)=NC2=O)cc(C(C)(C)C)c1O	–	14.7 µM (active)
c1ccc2n[nH]nc2c1	inactive	–
CN1C(=O)CC[C@H]1c1cccnc1	inactive	–
CCN(Cc1cccc(S(=O)(=O)O)c1)c1ccc(C(=C2C=CC(=[N+](CC)Cc3cccc(S(=O)(=O)O)c3)C=C2)c2ccccc2S(=O)(=O)[O-])cc1	inactive	–

Test: CCTE_Shafer_MEA_acute_firing_rate_mean: CCTE's Neural Acute Assay for Mean Firing Rate, Shafer Lab (AID 2284009);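 also: analyzed for loss of signal so actives lower firing rate relative to DMSO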
In short: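 Percent change in well-mean firing rate was derived from extracellular spikes detected at 8x rms noise (300-5000 Hz band-pass) before and after a 40-min compound exposure. Cultures were primary rat cortical neurons, tested at 0.03-40 uM.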

SMILES	outcome	AC50
CO[C@H]1/C=C/O[C@@]2(C)Oc3c(C)c(O)c4c(O)c(c(/C=N/N5CCN(C)CC5)c(O)c4c3C2=O)NC(=O)/C(C)=C\C=C\[C@H](C)[C@H](O)[C@@H](C)[C@@H](O)[C@@H](C)[C@H](OC(C)=O)[C@@H]1C	inactive	–
O=c1[nH]sc2ccccc12	–	0.0286 µM (active)
CC1=CC(=O)/C(=C(/C)O)C(=O)O1	inactive	–
CC(O)CC(C)(C)O (configuration not stated)	inactive	–
CCN(CC)C(=O)c1cc(S(=O)(=O)Cc2ccccc2)c(N2CCC(c3ccccc3)CC2)cc1N(CC)CCN(C)C	–	3.04 µM (active)
CCCCCCCCCCCCO	inactive	–
O=C(O)c1ccccc1-n1cc(C(=O)O)c(=O)c2cc(Nc3c(F)cc(F)cc3Cl)c(Cl)cc21	inactive	–
CC[C@@H]1C[C@H](N(Cc2cc(C(F)(F)F)cc(C(F)(F)F)c2)C(C)=O)c2cc(C(F)(F)F)ccc2N1C(=O)OC(C)C	inactive	–
O=C1O[C@H]([C@@H](O)CO)C(O)=C1O	inactive	–
Clc1ccccc1C(c1ccccc1)(c1ccccc1)n1ccnc1	–	5.03 µM (active)
COc1cccc([C@H](O)C2CCN(CCc3ccc(F)cc3)CC2)c1OC	–	2.87 µM (active)
Cc1cn([C@H]2C[C@H](N=[N+]=[N-])[C@@H](CO)O2)c(=O)[nH]c1=O	inactive	–
CC(C)(C)c1cc(/C=C2\SC(N)=NC2=O)cc(C(C)(C)C)c1O	–	14.8 µM (active)
c1ccc2n[nH]nc2c1	inactive	–
CN1C(=O)CC[C@H]1c1cccnc1	inactive	–
CCN(Cc1cccc(S(=O)(=O)O)c1)c1ccc(C(=C2C=CC(=[N+](CC)Cc3cccc(S(=O)(=O)O)c3)C=C2)c2ccccc2S(=O)(=O)[O-])cc1	inactive	–
